In PubChem BioAssay AID2796 (The Scripps Research Institute Molecular Screening Center, 2010) one finds activation data, which are given here for 62 compounds.

Hit rate of the full screen: of about 320,000 compounds, about 8,000 (2.5%) were called active. Rule as the data show it: active = activation above about 47%; inactive = the rest. What follows is part of a selection rich in actives, with near analogues and random picks from the rest.

The test deals with Aryl hydrocarbon receptor (Homo sapiens) (UniProt P35869). Nature of the test: AHR activators, primary screen, cell-based, luminescence, luciferase reporter, human (AID 2796).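 Also: 0% = vehicle wells and 100% = reference agonist.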 Conditions: AHR-responsive luciferase reporter cells, at 5 µM, hits give high values.
Sequence of Aryl hydrocarbon receptor (Homo sapiens) (P35869 whole entry, looked up): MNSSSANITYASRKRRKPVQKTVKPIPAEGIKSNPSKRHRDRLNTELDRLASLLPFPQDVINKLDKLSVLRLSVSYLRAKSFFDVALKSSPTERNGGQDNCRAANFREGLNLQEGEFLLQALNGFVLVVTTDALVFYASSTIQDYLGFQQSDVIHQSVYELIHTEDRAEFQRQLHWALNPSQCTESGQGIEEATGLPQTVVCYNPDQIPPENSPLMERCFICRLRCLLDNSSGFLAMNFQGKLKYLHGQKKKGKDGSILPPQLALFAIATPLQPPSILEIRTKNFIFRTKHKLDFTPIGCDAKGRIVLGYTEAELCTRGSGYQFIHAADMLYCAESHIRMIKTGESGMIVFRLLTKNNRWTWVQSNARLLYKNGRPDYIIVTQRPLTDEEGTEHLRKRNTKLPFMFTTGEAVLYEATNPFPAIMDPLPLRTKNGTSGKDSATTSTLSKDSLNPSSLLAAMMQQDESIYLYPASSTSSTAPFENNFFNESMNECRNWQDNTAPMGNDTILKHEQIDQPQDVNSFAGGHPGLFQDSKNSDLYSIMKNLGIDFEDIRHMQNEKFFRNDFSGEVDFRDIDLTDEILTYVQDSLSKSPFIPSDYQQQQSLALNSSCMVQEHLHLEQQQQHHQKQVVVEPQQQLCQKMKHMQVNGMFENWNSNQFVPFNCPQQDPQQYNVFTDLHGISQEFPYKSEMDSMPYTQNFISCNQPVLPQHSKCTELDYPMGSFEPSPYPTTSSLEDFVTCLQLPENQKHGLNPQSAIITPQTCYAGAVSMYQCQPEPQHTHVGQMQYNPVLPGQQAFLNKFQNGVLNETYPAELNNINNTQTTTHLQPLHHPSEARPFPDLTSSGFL
`COc1ccccc1C1=CC(=O)CCC1`: the activation was 0.36% (inactive). The figure for `CCN(CC)S(=O)(=O)c1cccc(-c2n[nH]c(=S)n2/N=C/c2ccc(C(=O)OC)cc2)c1` is 5.2% (inactive); for `Cc1ccc(Nc2nc(-c3ccc(O)cc3O)cs2)nc1` it is 16.5% (inactive). The same measure for `CCOC(=O)c1nc(Nc2ccc(C(=O)OC)cc2)c2ccccc2n1`: 1.95% (inactive); for `CO/N=C/c1ccc(N2CCN(C(=O)c3cccc(Cl)c3)CC2)c([N+](=O)[O-])c1`: -0.18% (inactive); for `CCn1c(SCC(=O)NC2CC2)nnc1-c1ccccc1OC`: 14.6% (inactive). The figure for `COc1ccccc1-c1sc2ccccc2c1-c1ccc(C(C)=O)cc1` is 42.1% (inactive); for `CN(C(=O)Cn1nnc(-c2ccc(F)cc2)n1)C1CCS(=O)(=O)C1` (configuration not stated) it is -0.41% (inactive). In the case of `Cc1c(C(=O)Nc2cccc(Cl)c2)cn2c(nc3ccccc32)c1C#N`, the activation was 7.03% (inactive). Regarding `Cc1ccc(NC(=O)c2cnc(SCC(=O)NCC3CCCO3)n(C)c2=O)cc1` (configuration not stated), the activation was 16.3% (inactive). The figure for `CCC(CC)COC(=O)C1=C(C)NC(=O)NC1c1ccc([N+](=O)[O-])cc1` (configuration not stated) is -3.02% (inactive); for `Cc1ccc(C2Nc3cccc4cccc(c34)N2)cc1` it is 30.3% (inactive). Turning to `CCN(c1ccc(NC(=O)COC(=O)CCc2nc3ccccc3n2-c2ccccc2)cc1)C(C)C`, the activation is -1.26% (inactive). With `C=CCNc1ncnc2ccc(Br)cc12`, the activation was 0.32% (inactive).

For the compound `COc1cccc(-c2ccc3c(c2)S(=O)(=O)c2cccc(C(=O)O)c2C3=O)c1OC`, the activation is -3.31% (inactive). The figure for `Cc1cc(O)ccc1NC1=CC(=O)CC(C)(C)C1` is 15.2% (inactive). As for `Cc1noc(C)c1NC(=O)Nc1ccc2c(c1)C(=O)N([C@H](C)CO)C[C@H](C)[C@@H](CN(C)S(=O)(=O)c1cn(C)cn1)O2`, the activation is 0.71% (inactive). On to `COc1ccc(CCNC(=O)CCNS(=O)(=O)c2cc(Br)cnc2N)cc1OC`, for which the activation was -0.76% (inactive). The same measure for `O=C(CCNC(=O)c1ccccc1)Nc1nc2ccccc2s1`: 24.7% (inactive); for `Brc1ccc(C2CC(c3ccccc3)=Nc3ccccc3N2)cc1` (configuration not stated): 104% (active); for `CCN(C(=O)Cc1nc(N)n[nH]1)C1(C(=O)Nc2ccccc2)CCCCC1`: 1.44% (inactive). The figure for `CCCc1cc(=O)oc2c(C)c(OCC(=O)NCc3ccccn3)ccc12` is 65.7% (active); for `C=CCN(CC=C)S(=O)(=O)c1ccc(C(=O)Nc2nc3c(s2)CCc2ccccc2-3)cc1` it is 50.7% (active).

`CC(=O)Nc1nc2ccccc2n1Cc1ccc(C)cc1`: the activation was 1.47% (inactive). Regarding `O=C(NN=Cc1ccc(N2CCOCC2)cc1)c1cc2ccccc2cc1O`, the activation was 11.3% (inactive).

Regarding `CCn1c2ccccc2c2cc(CC(N)=O)ccc21`, the activation was 1.45% (inactive). As to `COc1ccc(C(=O)N/N=C(\C)CC(=O)Nc2ccc(Cl)cn2)cc1`, the activation is 13.8% (inactive). Regarding `CCN1C(=O)/C(=C2\SC(N3CCCCC3)=NC2=O)c2ccccc21`, the activation is 22.2% (inactive).

As to `COc1cccc(CNc2ncc(-c3ccccc3)n2C)c1`, the activation is 8.66% (inactive). Take `CCC1CCc2c(sc(NC(C)=O)c2C#N)C1` (configuration not stated): the activation is 1.29% (inactive). The figure for `CCOC(=O)C1=NNC2(c3ccc(Cl)cc3)C(=O)N(c3cc(C)cc(C)c3)C(=O)C12` (configuration not stated) is 5.66% (inactive); for `CCOC(=O)C1CCN(C(=O)C2CCCN(S(=O)(=O)c3ccc(OC)c(Cl)c3)C2)CC1` (configuration not stated) it is 1.31% (inactive); for `O=C(Cc1cccs1)Nc1cccc(-c2nc3ccccc3[nH]2)c1` it is 75.8% (active). The same measure for `O=C(c1ccc(F)cc1)N1CCCC(C(=O)N2CCCCC2)C1` (configuration not stated): -0.02% (inactive). For the compound `CC(C)C(=O)Nc1c(O)c2ccccc2[nH]c1=O`, the activation was -0.12% (inactive).

In the case of `CCOC(=O)CCP(=O)(O)C(O)(c1ccccc1)c1ccccc1`, the activation is -2.52% (inactive). With `CCOCCCNc1nc(-c2ccccc2)nc2ccccc12`, the activation was 13.5% (inactive). The same measure for `COc1ccc(C)cc1NC(=O)c1ccc(-c2ccc(C(C)=O)cc2)o1`: 40.5% (inactive).

`Cc1noc(C)c1C(=O)Nc1ccccn1`: the activation is 4.67% (inactive). The same measure for `Cc1ccc(NC(=O)CSc2nn3c(=O)c(C)nnc3s2)cc1Cl`: 72.8% (active). The figure for `CN(C)S(=O)(=O)c1ccc(NC(=O)COC(=O)c2n[nH]c3ccccc23)cc1` is 6.56% (inactive). The same measure for `C[C@@H]1NC(=O)c2cc([N+](=O)[O-])cc(F)c2NCCC[C@@H](C(N)=O)NC(=O)[C@H](CC(N)=O)NC1=O`: -4.67% (inactive); for `CSC(=S)N/N=C/c1c[nH]c2ccccc12`: 82% (active).

`COC(=O)[C@]1(Cc2ccccc2)N[C@H](CN(C)S(=O)(=O)c2ccc(OC(F)(F)F)cc2)[C@@H]2C(=O)N(C)C(=O)[C@@H]21`: the activation is -1.46% (inactive). For `CC(=O)c1cc(NC(=O)c2ccccc2)c(=O)oc1/C=C/N(C)C`, the activation is 60.3% (active). Take `N/C(=N\OS(=O)(=O)c1cccc([N+](=O)[O-])c1)c1ccncc1`: the activation was 0.65% (inactive).

Turning to `O=C(Nc1nc2ccccc2s1)c1ccc2c(c1)OCO2`, the activation was 6.38% (inactive).

Regarding `Cc1cccc(NC(=O)c2ccc3ccccc3n2)n1`, the activation is 82.1% (active). The figure for `O=C(O)CSc1c2c(nc3cc(C(=O)Nc4cccc(C(F)(F)F)c4)ccc13)CCCC2` is -2.1% (inactive).

For `CCCNC(=O)C(=O)Nc1cc2c3c(c1)CCC(=O)N3CCC2`, the activation is 28.5% (inactive). For the compound `CCCNC(=O)N1CCC(c2ccc3c(c2)OCO3)CC1`, the activation was 1.31% (inactive). The figure for `Cc1ccc2nc(SCC(=O)NC3CCCC3)[nH]c2c1` is 42.2% (inactive); for `O=C(Nc1cccc2cccnc12)c1cccc(Cl)c1` it is 59.2% (active).

In the case of `O=C(CN1C(=O)NC2(CCCC2)C1=O)Nc1cc(C(F)(F)F)ccc1N1CCOCC1`, the activation is -0.32% (inactive). For the compound `CCOc1ccc(NC(=O)Nc2cc(C)ccc2OC)cc1`, the activation is -5.37% (inactive).

As to `Cc1ccc2c(N)c(C(=O)c3ccccc3)sc2n1`, the activation was 46.1% (inactive).

Take `COCc1c(C(=O)OCC(=O)Nc2ccc(OC(F)F)cc2)oc2ccccc12`: the activation was -0.02% (inactive). The figure for `O=C(Nc1ccc(Cl)cn1)c1cnn2cccnc12` is 129% (active). With `CCCc1cc(=O)oc2c(C)c(OCC(=O)N3CCC(C(=O)O)CC3)ccc12`, the activation was 0.65% (inactive). As for `COc1ccc(OCC(=O)Nc2cc(C)c(Cl)cc2OC)c([N+](=O)[O-])c1`, the activation was 3.52% (inactive). For `CN(CC(=O)Nc1ccc(OC(F)F)cc1)S(=O)(=O)/C=C/c1ccccc1`, the activation is 3.23% (inactive).

Take `CCC(C(=O)N1CCN(S(=O)(=O)c2sc(C(=O)O)c(C)c2C(=O)O)CC1)c1ccccc1` (configuration not stated): the activation is -0.9% (inactive).
